# Test results: PubChem BioAssay
# “And” between values parts separate entries of the source, which are not always exact repeats. Equal entries are not always repeated. For part of these data: Potency and affinity values are given separately. A structure can be active in one record and inactive in another. The source made the active and inactive calls.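 The calls were made as follows, unless noted: active = normalized viability below 100% at a tested concentration; inactive = the rest.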
# Key:
# [1] = polyglutamine-triggered caspase-3 activation inhibitors, cell-based (AID 1583); details: polyglutamine-induced caspase-3 activation, cell assay; stronger effect = higher value;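 tested at 10 µM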
# [2] = suppressors of polyQ aggregation in yeast, 75Q-TubU reporter (AID 1593); details: Yeast 75Q polyglutamine aggregation reporter
# [3] = rescue of polyQ-huntingtin neuronal dysfunction in worms, whole organism, C. elegans mechanosensory neurons, N-terminal huntingtin (AID 1599); details: touch response, stronger effect = higher value
# [4] = inhibitors of mitochondrial cytochrome c release, biochemical, purified mitochondria (AID 1603); details: stronger effect = lower value;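 also: mouse liver mitochondria challenged with calcium chloride; signal normalized to the plate average as 100%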
# [5] = inhibitors of polyQ protein aggregation (AID 1604); details: polyglutamine-induced protein aggregation inhibition assay; stronger effect = higher value; tested at 2.5 µM
# [6] = enhancers of glutamate uptake in motor neurons, MN-1 cell line (AID 1612); details: MN-1 motor neuron cells, stronger effect = higher value;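 also: tested at 1 µM final; 0% = mean of DMSO vehicle wells on each plate; positive means more glutamate uptake than control and negative means less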
# [7] = suppressors of polyglutamine aggregation in yeast, 75Q-TubH (AID 1616); details: S. cerevisiae 75Q-TubH polyglutamine aggregation suppression; stronger effect = higher value
# [8] = hESC survival regulators, cell-based (AID 493140; call rule not given here;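 also: cells exposed to compounds for four days before counting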); details: human embryonic stem cell survival screen; stronger effect = higher value
# [9] = liver-stage malaria parasite growth inhibition, primary screen, cell-based, HepG2, luciferase luminescence, HepG2 viability (AID 624349; in the data active = parasite load remaining mostly below about 12%, no sharp cut-off; inactive = mostly above about 10%;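 also: 100% = mean of DMSO negative control wells on the same plate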); details: P. berghei liver stage in HepG2, luciferase luminescence, concentration not given here; parasite load remaining: stronger effect = lower value; viability: measured here: HepG2 viability without parasites
# [10] = Cy5 fluorescence interference with SSB-bound oligo, artefact control for HCV NS3 helicase inhibitor project, biochemical, NIH Clinical Collection, E. coli SSB (AID 743268; call rule not given here)
# [11] = test system: Hepatitis C virus NS3 helicase; test: HCV NS3 helicase inhibitors, primary screen, biochemical, fluorescence polarization, NIH Clinical Collection (AID 743270; call rule not given here); details: NS3 helicase binding to Cy5-dT15 DNA, stronger effect = higher value, concentration not given here
# [12] = target: Single-stranded DNA-binding protein (Escherichia coli (strain K12)) (UniProt P0AGE0); test: E. coli SSB displacement from DNA, counter-screen for HCV NS3 helicase inhibitor project, biochemical, fluorescence polarization, NIH Clinical Collection (AID 743271; in the data active = inhibition above about 28%); details: stronger effect = higher value, concentration not given here
# [13] = fluorescence interference in NS3h assay format, artefact control for HCV NS3 helicase inhibitor project, biochemical, NIH Clinical Collection (AID 743272; call rule not given here;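 also: HCV NS3 helicase with a Cy5 labelled single stranded DNA probe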); details: fluorescence interference counterscreen, stronger effect = lower value
# [14] = modulation of C. elegans fzo-1 (AID 1259413; call rule not given here;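 also: fzo-1 mutant C. elegans worms in liquid wells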); details: C. elegans fzo-1 modulator screen, mean read-out; stronger effect = higher value
# [15] = viability rescue of complex I mutant cybrids, primary screen, cell-based, galactose medium, ATP luminescence (AID 1645843;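 active = z-score of at least 1.8 in each of two replicates, scored against plate mean and spread of sample wells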;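 also: positive z means more ATP and so rescue of galactose-driven cybrid death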); details: complex I mutant cybrid cells, 72 h, stronger effect = higher value
# [16] = test system: F380Y/beta1; test: modulators of BK channel variants, profiling panel, selectivity assay, cell-based, U2OS BacMam, thallium flux, beta subunits (AID 1259406;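 active = thallium flux through the channel raised or lowered by more than 3 SD from vehicle-only wells, actives on both sides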;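 also: initial slope of Thallos dye fluorescence rise after thallium is added; log ratio against the mean of 0.3% DMSO vehicle wells on the same plate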); details: at 30 µM
# [17] = test system: F380Y/beta4; test: as above; details: at 30 µM
# [18] = test system: R275C/beta4; test: as above; details: at 30 µM
# [19] = test system: R275C/Slo1WT/beta2; test: as above; details: at 30 µM
# [20] = ovarian cancer cell viability with rucaparib, profiling panel, oncology-focused library, rucaparib conditional (AID 1508598); details: patient-derived ovarian cancer cells, CellTiter-Glo viability, 144 h, stronger effect = lower value
smiles,measurement,setting,value
CC(C)(C)NCC(O)COc1cccc2c1C[C@H](O)[C@H](O)C2 (some centres undefined),inhibition,[1],27.5%
same,score,[2],1.45
same,rescue above control,[3],-2.31
same,cytochrome c release ratio,[4],0.46
same,inhibition of aggregation,[5],78.2%
same,glutamate uptake change,[6],-4.44%
same,aggregation suppression score,[7],1.12
same,survival,[8],5.83 (inactive)
same,parasite load remaining,[9],69.2% (inactive) and 72.2% (inactive) and 65.4% (inactive)
same,viability,[9],124% and 85.6% and 141%
same,fluorescence ratio,[10],0.99 (inactive)
same,inhibition,[11],-1.36% (inactive)
same,inhibition,[12],0.29% (inactive)
same,fluorescence ratio,[13],0.9 (inactive)
same,mean signal,[14],269 (inactive)
same,z-score,[15],0.01 (inactive)
same,log fold change Tl+ flux,[16],0.00674 (inactive)
same,log fold change Tl+ flux,[17],0.0116 (inactive)
same,log fold change Tl+ flux,[18],-0.0328 (inactive)
same,log fold change Tl+ flux,[19],0.00485 (inactive)
Cc1ccc(-c2cc(C(F)(F)F)nn2-c2ccc(S(N)(=O)=O)cc2)cc1,inhibition,[1],23.5%
same,score,[2],-0.03
same,rescue above control,[3],17.2
same,cytochrome c release ratio,[4],4.42
same,inhibition of aggregation,[5],77%
same,glutamate uptake change,[6],-10.9%
same,aggregation suppression score,[7],0.638
same,fluorescence ratio,[10],1.06 (inactive)
same,inhibition,[11],-14.1% (inactive)
same,inhibition,[12],-0.48% (inactive)
same,fluorescence ratio,[13],1.02 (inactive)
same,mean signal,[14],242 (inactive)
same,viability,"[20]; at 0.000305 µM, OCI-C5x cells, with rucaparib 10 µM, 100% = cells with rucaparib alone",113% (inactive)
same,viability,"[20]; at 0.000305 µM, OCI-C5x cells, without rucaparib",107% (inactive)
same,viability,"[20]; at 0.000305 µM, OCI-P5x cells, with rucaparib 20 µM, 100% = cells with rucaparib alone",84.7% (active)
same,viability,"[20]; at 0.000305 µM, OCI-P5x cells, without rucaparib",92.4% (active)
same,viability,"[20]; at 0.00122 µM, OCI-C5x cells, with rucaparib 10 µM, 100% = cells with rucaparib alone",104% (inactive)
same,viability,"[20]; at 0.00122 µM, OCI-C5x cells, without rucaparib",111% (inactive)
same,viability,"[20]; at 0.00122 µM, OCI-P5x cells, with rucaparib 20 µM, 100% = cells with rucaparib alone",91.7% (active)
same,viability,"[20]; at 0.00122 µM, OCI-P5x cells, without rucaparib",91.9% (active)
same,viability,"[20]; at 0.00488 µM, OCI-C5x cells, with rucaparib 10 µM, 100% = cells with rucaparib alone",118% (inactive)
same,viability,"[20]; at 0.00488 µM, OCI-C5x cells, without rucaparib",107% (inactive)
same,viability,"[20]; at 0.00488 µM, OCI-P5x cells, with rucaparib 20 µM, 100% = cells with rucaparib alone",93.8% (active)
same,viability,"[20]; at 0.00488 µM, OCI-P5x cells, without rucaparib",94% (active)
same,viability,"[20]; at 0.0195 µM, OCI-C5x cells, with rucaparib 10 µM, 100% = cells with rucaparib alone",115% (inactive)
same,viability,"[20]; at 0.0195 µM, OCI-C5x cells, without rucaparib",120% (inactive)
same,viability,"[20]; at 0.0195 µM, OCI-P5x cells, with rucaparib 20 µM, 100% = cells with rucaparib alone",96.2% (active)
same,viability,"[20]; at 0.0195 µM, OCI-P5x cells, without rucaparib",88.2% (active)
same,viability,"[20]; at 0.0781 µM, OCI-C5x cells, with rucaparib 10 µM, 100% = cells with rucaparib alone",114% (inactive)
same,viability,"[20]; at 0.0781 µM, OCI-C5x cells, without rucaparib",117% (inactive)
same,viability,"[20]; at 0.0781 µM, OCI-P5x cells, with rucaparib 20 µM, 100% = cells with rucaparib alone",96.7% (active)
same,viability,"[20]; at 0.0781 µM, OCI-P5x cells, without rucaparib",94.3% (active)
same,viability,"[20]; at 0.313 µM, OCI-C5x cells, with rucaparib 10 µM, 100% = cells with rucaparib alone",117% (inactive)
same,viability,"[20]; at 0.313 µM, OCI-C5x cells, without rucaparib",110% (inactive)
same,viability,"[20]; at 0.313 µM, OCI-P5x cells, with rucaparib 20 µM, 100% = cells with rucaparib alone",66.1% (active)
same,viability,"[20]; at 0.313 µM, OCI-P5x cells, without rucaparib",56.6% (active)
same,viability,"[20]; at 1.25 µM, OCI-C5x cells, with rucaparib 10 µM, 100% = cells with rucaparib alone",113% (inactive)
same,viability,"[20]; at 1.25 µM, OCI-C5x cells, without rucaparib",124% (inactive)
same,viability,"[20]; at 1.25 µM, OCI-P5x cells, with rucaparib 20 µM, 100% = cells with rucaparib alone",109% (inactive)
same,viability,"[20]; at 1.25 µM, OCI-P5x cells, without rucaparib",105% (inactive)
same,viability,"[20]; at 5 µM, OCI-C5x cells, with rucaparib 10 µM, 100% = cells with rucaparib alone",122% (inactive)
same,viability,"[20]; at 5 µM, OCI-C5x cells, without rucaparib",131% (inactive)
same,viability,"[20]; at 5 µM, OCI-P5x cells, with rucaparib 20 µM, 100% = cells with rucaparib alone",109% (inactive)
same,viability,"[20]; at 5 µM, OCI-P5x cells, without rucaparib",105% (inactive)
same,z-score,[15],2.48 (active) and 1.33 (inactive) and 1.65 (inactive)
same,log fold change Tl+ flux,[16],-0.0387 (inactive)
same,log fold change Tl+ flux,[17],0.0167 (inactive)
same,log fold change Tl+ flux,[18],-0.00588 (inactive)
same,log fold change Tl+ flux,[19],-0.0385 (inactive)
